The text below walks through data of the OligoGym collection.
Further: reference of the scale not given here.

For one assay, the target named is BZW1. The assay is described as follows: pooled miR-30 sensor sort-seq; sequence = guide strand. Conditions: shRNA.
TTCTTCTTCAGCATTTTTGAGC returned a sensor-assay potency score (higher = more potent) of -0.679.

As to AATAATACAGTCTTGAAACTGA, the sensor-assay potency score (higher = more potent) was found to be 0.296.

Regarding TTATCCATGCTGACTTTCCGAA, the sensor-assay potency score (higher = more potent) is -0.947.

Turning to TTCAAGAACAGCAGCAGCTTTT, the sensor-assay potency score (higher = more potent) is -0.773.

On to TTACTTCATCTTCAAAACCTTT, for which the sensor-assay potency score (higher = more potent) was -1.14.

In turn, TAATACAGTCTTGAAACTGAGT showed a sensor-assay potency score (higher = more potent) of -0.709.

For another assay, the target named is C10orf129. The description is as above. Conditions: shRNA.
As to AACTTCTTGAAATCCAACCACC, the sensor-assay potency score (higher = more potent) was -1.25.

TTTAGAACAGTCTCAGGGCAGA: the sensor-assay potency score (higher = more potent) was -0.497.

As for TTATCTGACACCAGGAGCTTGG, the sensor-assay potency score (higher = more potent) was -0.78.

Sequence ATACTGGGAATACTCGACCATT returned a sensor-assay potency score (higher = more potent) of -1.34.

For TACATCTCTGGATTTGCAGATA, the sensor-assay potency score (higher = more potent) is -0.615.

Sequence TGACACAGAAACACACAGGCTC came in with a sensor-assay potency score (higher = more potent) of 0.78.

Take ATAGCTCTTATCTGACACCAGG: the sensor-assay potency score (higher = more potent) is -1.02.

TGTAGGTCTGCTTTGGAGGGGC: the sensor-assay potency score (higher = more potent) was -0.275.

TAGCTCTTATCTGACACCAGGA showed a sensor-assay potency score (higher = more potent) of -0.145.

As for TCTTGAAATCCAACCACCCATC, the sensor-assay potency score (higher = more potent) is -1.29.

As to TTCTTGAAATCCAACCACCCAT, the sensor-assay potency score (higher = more potent) was -0.764.

In turn, AACTTGAATCAACTTCTTGAAA showed a sensor-assay potency score (higher = more potent) of -1.71.

In a further assay the target is C10orf27. The assay is described as above. Conditions: shRNA.
TTCTTCTCTGTGTTCTGGCTTG yielded a sensor-assay potency score (higher = more potent) of -0.353.

TAAAAGGTGATATCTTCGTTTT yielded a sensor-assay potency score (higher = more potent) of -1.08.

In turn, TTTCGCTTTTTGTAAAAGGTGA displayed a sensor-assay potency score (higher = more potent) of -0.648.

As to TTCTTCTCCAGTTTCAGCTCAG, the sensor-assay potency score (higher = more potent) was -0.249.

For the sequence TCGAAATCCACAATCCCTGGGA, the sensor-assay potency score (higher = more potent) is 0.448.

The sequence ATATCTTCGTTTTCTTCGGGGA gave a sensor-assay potency score (higher = more potent) of -0.103.

The sequence TATCTTCGTTTTCTTCGGGGAT came in with a sensor-assay potency score (higher = more potent) of -0.791.

TTTAGTAAGAGTTTTCACGGTA gave a sensor-assay potency score (higher = more potent) of 0.259.

TGATATCTTCGTTTTCTTCGGG: the sensor-assay potency score (higher = more potent) amounted to 0.224.

For the sequence TTTTGTAAAAGGTGATATCTTC, the sensor-assay potency score (higher = more potent) is -0.0398.

Turning to TTGGATGTGGGTCACGTGCTGG, the sensor-assay potency score (higher = more potent) is -0.839.

TTCGATGTCTTCTTCTCTGTGT returned a sensor-assay potency score (higher = more potent) of 0.791.

The next assay has as its target C11orf49. Described as above. Conditions: shRNA.
Sequence TCGTCCATGAGCACAATCCTGG showed a sensor-assay potency score (higher = more potent) of -1.16.

In turn, TTCATGGTCAGCAAATCGCCAT displayed a sensor-assay potency score (higher = more potent) of -0.72.

Turning to AAATATTCAGTGAAGAACCTGG, the sensor-assay potency score (higher = more potent) stood at 0.285.

For the sequence TTTTGCAAGTGAAATCATCTTC, the sensor-assay potency score (higher = more potent) stood at 0.664.

On to TTGGCTAATATCTTCCCTGTTT, for which the sensor-assay potency score (higher = more potent) is -0.438.

For TAGCTATTAGACACAAAGGGGT, the sensor-assay potency score (higher = more potent) is -0.34.

TAACACTAGGGTAAACCCCTGG registered a sensor-assay potency score (higher = more potent) of -0.37.

As for TTTCTGAGTGAGCTCCAGCGGG, the sensor-assay potency score (higher = more potent) is -0.907.

In the case of TTTCACATGTTTGTTTAGCTAT, the sensor-assay potency score (higher = more potent) was -0.281.

TTCTCCAACAGGCCACAGCGGT: the sensor-assay potency score (higher = more potent) is -1.61.
